Results: PubChem BioAssay
Activity calls are given as the source filed them.

assay: probe aCHRDL2 binding to arrayed compounds – biochemical, biotinylated probe, 635/667 nm fluorescence, primary screen (AID 1100); details: small-molecule microarray, higher = more signal

| Compound | composite z-score |
| --- | --- |
| COC(=O)C(CC#Cc1ccc2c(c1)[C@]1(C(=O)N2)[C@H](c2ccc(O)cc2)N2[C@H](c3ccccc3)[C@H](c3ccccc3)OC(=O)[C@H]2[C@@H]1C(N)=O)C(=O)OC | 0.613 |
| O=C1C2C=CC(C(O)c3ccc(Br)cc3)N(Nc3ccccc3)C2C(=O)N1c1ccccc1 (centres undefined) | 0.504 |
| O=C(O)[C@@]1(Cc2ccccc2)COC(c2ccc(OCCCO)cc2)=N1 | 0.988 |
| COC(=O)c1ccc(OC)c(/C=C\CC(CCc2ccccc2)OC(=O)c2ccncc2)c1 (centres undefined) | 0.705 |
| COC(=O)[C@@]1(Cc2ccc(OC)cc2)[C@H]2c3cc(C(=O)N4CCCC4)n(CCc4ccc(O)c(OC)c4)c3C[C@H]2CN1C(=O)c1ccccc1 | 1.09 |
| C[N+](C)(C)CCCC[C@@H]1NC(=O)[C@H]2C[C@@H](C(=O)NCCCCCCN)[C@@H](c3cccc(OCCO)c3)N2C1=O | 0.984 |
| COC(=O)[C@]1(Cc2ccccc2N=[N+]=[N-])N=C(c2ccc(OCCCO)cc2)O[C@@H]1c1ccccc1 | 1.12 |
| CC(C)N1C(=O)c2ccccc2[C@](C)(C(=O)O)[C@@H]1c1ccc(CO)cc1 | 0.855 |
| COc1ccc(C(=O)Nc2ccc3c(c2)[C@]2(O[C@@H](CCO)[C@H]([Si](C)(C)c4ccc(OC)cc4)[C@H]2C)C(=O)N3Cc2ccccc2)cc1 | -0.0221 |

assay: change in splice reporter luminescence, either direction, cell-based, HEK293, spliceosome inhibition project, primary screen (AID 1101); details: HEK293 splicing luciferase reporter, 24 h, higher = more signal, called active from +8 up or from −8 down;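 note: HEK293 cells carrying a splicing-competent luciferase reporter gene; test concentration not given here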

| Compound | z-score |
| --- | --- |
| CCOC(=O)C[C@H]1[C@H](OC(=O)c2ccccc2-c2ccccc2)[C@@H](NC(=O)c2ccccc2)c2cc(OCCCO)ccc2N1C(=O)Cc1ccc(OC)cc1 | -0.269 (inactive) |
| C=CCC(OC(C)=O)[C@@H]1[C@@H](N(Cc2ccc(-c3cccc(C(F)(F)F)c3)o2)C(=O)c2cccc3ccccc23)c2cc(OCCCO)ccc2N1C(=O)c1ccc(-c2ccccc2)cc1 (some centres undefined) | -0.791 (inactive) |
| C[C@H]1ON(c2ccccc2)[C@@H](c2ccccc2)[C@@H]1C(=O)N1C(=O)OC[C@@H]1c1ccccc1 | 0.216 (inactive) |
| COCCOC(=O)N1C(=O)[C@@]2(c3cc(C#CCNC(N)=O)ccc31)[C@H](C(N)=O)[C@H]1C(=O)O[C@H](c3ccccc3)[C@H](c3ccccc3)N1[C@@H]2c1ccc(OCCO)cc1 | 0.731 (inactive) |
| CCCC=C(CCC)[C@@H](NS(=O)(=O)c1cccc2cccnc12)c1ccc(C(=O)OC)cc1 | -0.355 (inactive) |
| CCOC(=O)C1=CC[C@@H](c2ccccc2)N(S(=O)(=O)c2ccc(C)cc2)[C@H]1C=C(C)C | -0.925 (inactive) |
| C#CCNS(=O)(=O)N(C)C | 0.0242 (inactive) |
| O=C1O[C@H](c2ccccc2)[C@H](c2ccccc2)N2[C@H]1[C@@H](C(=O)N1CCN(c3ncccn3)CC1)[C@]1(C(=O)Nc3ccc(C#CCCO)cc31)[C@H]2c1ccc(OCCO)cc1 | -0.0244 (inactive) |
| COCCOC(=O)N1C(=O)[C@@]2(c3cc(C#CC4(O)CCCCCC4)ccc31)[C@H](C(=O)N1CCN(c3ncccn3)CC1)[C@H]1C(=O)O[C@H](c3ccccc3)[C@H](c3ccccc3)N1[C@@H]2c1ccc(O)cc1 | -0.756 (inactive) |
| Cc1cc(C)c(C(O)C2C=CC3C(=O)N(c4ccccc4)C(=O)C3N2Nc2ccc([N+](=O)[O-])cc2)c(C)c1 (centres undefined) | 0.311 (inactive) |
| Cc1ccc(S[C@]2(C(=O)O)CC(=O)N(C3CCCCC3)[C@@H]2c2ccc(CO)cc2)cc1 | 0.134 (inactive) |
| CCOc1cc(C(O)C2C=CC3C(=O)NC(=O)C3N2Nc2ccccn2)ccc1O (centres undefined) | 1.12 (inactive) |
| CC(=O)NCCCC[C@@H]1NC(=O)[C@@H]2C[C@H](C(=O)NCCCC[N+](C)(C)C)[C@H](c3cccc(OCCO)c3)N2C1=O | 0.677 (inactive) |
| COc1ccc([Si](C)(C)[C@@H]2[C@@H](CC(=O)N(CCO)Cc3ccccc3)O[C@]3(C(=O)N(Cc4ccc(N5CCOC5=O)cc4)c4ccccc43)[C@H]2C)cc1 | 0.24 (inactive) |
| COC(=O)[C@]1(Cc2ccccc2CN=[N+]=[N-])N=C(c2ccc(OCCCO)cc2)O[C@@H]1c1ccccc1CN=[N+]=[N-] | -0.613 (inactive) |
| CN(C)C(=O)[C@]1(Cc2ccccc2N=[N+]=[N-])N=C(c2ccc(OCCCO)cc2)O[C@@H]1c1ccccc1CN=[N+]=[N-] | -0.891 (inactive) |
| CC(C)(C)OC(=O)CC[C@@]1(C(=O)N2CCCCC2)N=C(c2ccc(OCCCO)cc2)O[C@@H]1c1ccccc1CN=[N+]=[N-] | -2.55 (inactive) |
| CCN(CC)c1ccc(N2CC=CC34O[C@@H]5/C=C\CCCOC(=O)C5[C@H]3C(=O)N(CCCCCO)[C@@H]4C2=O)cc1 (some centres undefined) | 0.643 (inactive) |

| Compound | z-score |
| --- | --- |
| [N-]=[N+]=Nc1ccccc1C[C@]1(C(=O)NCCN2CCOCC2)N=C(c2ccc(OCCCO)cc2)O[C@H]1c1ccccc1N=[N+]=[N-] | -1.41 (inactive) |
| COC(=O)[C@]1(Cc2ccccc2CN=[N+]=[N-])N=C(c2ccc(OCCCO)cc2)O[C@@H]1c1ccccc1 | -2.04 (inactive) |
| COCCOC(=O)N1C(=O)[C@@]2(c3cc(C#Cc4ccc(OC)cc4)ccc31)[C@H](C(=O)N1CCc3cc(OC)c(OC)cc3C1)[C@H]1C(=O)O[C@H](c3ccccc3)[C@H](c3ccccc3)N1[C@@H]2c1ccc(O)cc1 | -0.318 (inactive) |
| COCCOC(=O)N1C(=O)[C@@]2(c3cc(C#CCCO)ccc31)[C@H](C(=O)NC[C@H](O)c1ccccc1)[C@H]1C(=O)O[C@H](c3ccccc3)[C@H](c3ccccc3)N1[C@@H]2c1ccccc1OCCO | -0.183 (inactive) |
| COc1ccccc1CN1C(=O)c2ccccc2[C@@H](C(=O)NCC(C)C)[C@@H]1c1ccc(CO)cc1 | -0.8 (inactive) |
| C=CCN1C(=O)[C@@]2(O[C@@H](CCn3cc([C@H](O)c4ccccc4)nn3)[C@H]([Si](C)(C)c3ccc(OC)cc3)[C@H]2C)c2cc(NC(=O)c3ccc(OC)cc3)ccc21 | -0.345 (inactive) |
| O=C(O)[C@]1(CCS(=O)(=O)c2ccccc2)N=C(c2ccc(OCCCO)cc2)O[C@@H]1c1ccccc1 | 0.149 (inactive) |
| CN(C)CCCN1C(=O)[C@@]2(Cc3ccccc31)c1ccccc1C(=O)N(Cc1ccccc1)[C@H]2c1ccc(CO)cc1 | -0.773 (inactive) |
| COC(=O)C(CC#Cc1ccc2c(c1)[C@]1(C(=O)N2)[C@H](c2ccc(O)cc2)N2[C@H](c3ccccc3)[C@H](c3ccccc3)OC(=O)[C@H]2[C@@H]1C(N)=O)C(=O)OC | -0.192 (inactive) |
| O=C1C2C=CC(C(O)c3ccc(Br)cc3)N(Nc3ccccc3)C2C(=O)N1c1ccccc1 (centres undefined) | 1.34 (inactive) |
| O=C(O)[C@@]1(Cc2ccccc2)COC(c2ccc(OCCCO)cc2)=N1 | 0.483 (inactive) |
| COC(=O)c1ccc(OC)c(/C=C\CC(CCc2ccccc2)OC(=O)c2ccncc2)c1 (centres undefined) | -0.387 (inactive) |
| COC(=O)[C@@]1(Cc2ccc(OC)cc2)[C@H]2c3cc(C(=O)N4CCCC4)n(CCc4ccc(O)c(OC)c4)c3C[C@H]2CN1C(=O)c1ccccc1 | -0.928 (inactive) |
| C[N+](C)(C)CCCC[C@@H]1NC(=O)[C@H]2C[C@@H](C(=O)NCCCCCCN)[C@@H](c3cccc(OCCO)c3)N2C1=O | -0.481 (inactive) |
| COC(=O)[C@]1(Cc2ccccc2N=[N+]=[N-])N=C(c2ccc(OCCCO)cc2)O[C@@H]1c1ccccc1 | 9.3 (active) |
| CC(C)N1C(=O)c2ccccc2[C@](C)(C(=O)O)[C@@H]1c1ccc(CO)cc1 | 0.591 (inactive) |
| COc1ccc(C(=O)Nc2ccc3c(c2)[C@]2(O[C@@H](CCO)[C@H]([Si](C)(C)c4ccc(OC)cc4)[C@H]2C)C(=O)N3Cc2ccccc2)cc1 | -3.4 (inactive) |
